# In paper PMC11062922 (Nature Chemical Biology, 2023):
# Like-named read-outs stand apart in the source and are kept apart here.
# Key:
# Set-up in all cases: species or system human, MV4-11 + K-562 + COLO205 + SK-N-BE2 + OVCAR-8
# [1] = system: ATM; settings: read-out: apparent Kd, n = 1
# [2] = system: CDC42; settings: read-out: apparent Kd; compound concentrations: 100 nM and 1000 nM (sheet 'Samples'), CATDS: 0.120707875604042; n = 1
# [3] = system: MTOR; settings: read-out: apparent Kd; compound concentrations: 100 nM and 1000 nM (sheet 'Samples'), CATDS: 0.13183909981737599; n = 1
# [4] = system: PIK3CA; settings: read-out: apparent Kd; compound concentrations: 100 nM and 1000 nM (sheet 'Samples'), CATDS: 0.214179011469951; n = 1
# [5] = system: PIK3CD; settings: read-out: apparent Kd; compound concentrations: 100 nM and 1000 nM (sheet 'Samples'), CATDS: 0.39108548114929897; n = 1
# [6] = system: PKN3; settings: read-out: apparent Kd; compound concentrations: 100 nM and 1000 nM (sheet 'Samples'), CATDS: 0.11684999356733999; n = 1
# [7] = system: AKT2; settings: read-out: apparent Kd; compound concentrations: 100 nM and 1000 nM (sheet 'Samples'), CATDS: 0.175578596413346; n = 1
# [8] = system: MAP2K2; settings: read-out: apparent Kd, n = 1
# [9] = system: PLK1; settings: read-out: apparent Kd; compound concentrations: 100 nM and 1000 nM (sheet 'Samples'), CATDS: 0.29940463058405897; n = 1
# [10] = system: RIOK2; settings: read-out: apparent Kd; compound concentrations: 100 nM and 1000 nM (sheet 'Samples'), CATDS: 0.18243724402643599; n = 1
# [11] = system: STK26; settings: read-out: apparent Kd; compound concentrations: 100 nM and 1000 nM (sheet 'Samples'), CATDS: 0.193816418498372; n = 1
# [12] = system: AKT3; settings: read-out: apparent Kd; compound concentrations:100 nM and 1000 nM (sheet 'Samples'); n = 1
# [13] = system: GSK3A; settings: read-out: apparent Kd; compound concentrations:100 nM and 1000 nM (sheet 'Samples'); n = 1
# [14] = system: GSK3B; settings: read-out: apparent Kd; compound concentrations:100 nM and 1000 nM (sheet 'Samples'); n = 1
# [15] = system: SKIV2L2; settings: read-out: apparent Kd; compound concentrations:100 nM and 1000 nM (sheet 'Samples'); n = 1
# [16] = system: CDC42BPG; settings: read-out: apparent Kd; compound concentrations: 100 nM and 1000 nM (sheet 'Samples'), CATDS: 9.9527078318265502E-2; n = 1
# [17] = system: DCTPP1; settings: read-out: apparent Kd; compound concentrations: 100 nM and 1000 nM (sheet 'Samples'), CATDS: 8.8490675480642905E-2; n = 1
# [18] = system: DDR2; settings: read-out: apparent Kd; compound concentrations: 100 nM and 1000 nM (sheet 'Samples'), CATDS: 8.0656162840652496E-2; n = 1
# [19] = system: FLT3; settings: read-out: apparent Kd; compound concentrations: 100 nM and 1000 nM (sheet 'Samples'), CATDS: 8.7421379442902306E-2; n = 1
# [20] = system: IRAK4; settings: read-out: apparent Kd; compound concentrations: 100 nM and 1000 nM (sheet 'Samples'), CATDS: 7.99000406569913E-2; n = 1
# [21] = system: MYLK3; settings: read-out: apparent Kd; compound concentrations: 100 nM and 1000 nM (sheet 'Samples'), CATDS: 0.35041871443296002; n = 1
# [22] = system: PIM2; settings: read-out: apparent Kd; compound concentrations: 100 nM and 1000 nM (sheet 'Samples'), CATDS: 8.1354023438197698E-2; n = 1
# [23] = system: PRKAG1; settings: read-out: apparent Kd; compound concentrations: 100 nM and 1000 nM (sheet 'Samples'), CATDS: 8.6524001120503097E-2; n = 1
# [24] = system: TNIK; settings: read-out: apparent Kd; compound concentrations: 100 nM and 1000 nM (sheet 'Samples'), CATDS: 9.2286016750468006E-2; n = 1
# [25] = compound concentrations:100 nM and 1000 nM (sheet 'Samples')
smiles,measurement,setting,value
COC(=O)Nc1nc2ccc(Oc3ccc(NC(=O)Nc4cc(C(F)(F)F)ccc4F)cc3)cc2s1.Cl [GW693917A],potency estimated from few doses,[1]; [25],222 nM
Fc1ccc(-c2c(-c3ccncc3)nc3n2CCS3)cc1 [SKF-86055],potency estimated from few doses,"[1]; compound concentrations: 100 nM and 1000 nM (sheet 'Samples'), CATDS: 0.230066198267698",174 nM
same,potency estimated from few doses,[2],940 nM
same,potency estimated from few doses,[3],688 nM
same,potency estimated from few doses,[4],201 nM
same,potency estimated from few doses,[5],71.3 nM
same,potency estimated from few doses,[6],1070 nM
C[C@@H](Oc1cc(-n2cnc3ccc(NC(=O)NC(C)(C)C)cc32)sc1C(N)=O)c1ccccc1Cl [GSK346294A],potency estimated from few doses,[7],2320 nM
same,potency estimated from few doses,"[8]; compound concentrations: 100 nM and 1000 nM (sheet 'Samples'), CATDS: 0.187838411723944",1980 nM
same,potency estimated from few doses,[9],851 nM
same,potency estimated from few doses,[10],2120 nM
same,potency estimated from few doses,[11],1850 nM
O=C1NC(=O)C(c2ccc(Cl)cc2)=C1Nc1ccc(Cl)c(C(=O)O)c1 [SB-360741],potency estimated from few doses,[12],1530 nM
same,potency estimated from few doses,[13],601 nM
same,potency estimated from few doses,[14],1310 nM
same,potency estimated from few doses,[8]; [25],140 nM
same,potency estimated from few doses,[15],1360 nM
NS(=O)(=O)c1cccc(N/C=C2\C(=O)Nc3ccccc32)c1 [GW275616X],potency estimated from few doses,"[1]; compound concentrations: 100 nM and 1000 nM (sheet 'Samples'), CATDS: 0.21008347624398099",294 nM
same,potency estimated from few doses,[16],1200 nM
same,potency estimated from few doses,[17],1600 nM
same,potency estimated from few doses,[18],2060 nM
same,potency estimated from few doses,[19],1650 nM
same,potency estimated from few doses,[20],2110 nM
same,potency estimated from few doses,[21],137 nM
same,potency estimated from few doses,[22],2010 nM
same,potency estimated from few doses,[23],1690 nM
same,potency estimated from few doses,[24],1440 nM
